High-throughput results deposited in PubChem BioAssay by National Center for Advancing Translational Sciences (NCATS).
This is a sample that favours compounds with a hit; in the whole collection about 2.3% have one here.
TRPV1 ag – activates the human vanilloid receptor TRPV1 | activation, % at 8.33 µM | TRPV1-expressing cells, Fluo-8 calcium influx, agonist mode | 0.19% of 320,000 active | Q8NER1; in the data active means activation above about 80%; inconclusive means between about 30% and that limit; further: 0% is about no effect
Target sequence (Q8NER1 whole entry, looked up): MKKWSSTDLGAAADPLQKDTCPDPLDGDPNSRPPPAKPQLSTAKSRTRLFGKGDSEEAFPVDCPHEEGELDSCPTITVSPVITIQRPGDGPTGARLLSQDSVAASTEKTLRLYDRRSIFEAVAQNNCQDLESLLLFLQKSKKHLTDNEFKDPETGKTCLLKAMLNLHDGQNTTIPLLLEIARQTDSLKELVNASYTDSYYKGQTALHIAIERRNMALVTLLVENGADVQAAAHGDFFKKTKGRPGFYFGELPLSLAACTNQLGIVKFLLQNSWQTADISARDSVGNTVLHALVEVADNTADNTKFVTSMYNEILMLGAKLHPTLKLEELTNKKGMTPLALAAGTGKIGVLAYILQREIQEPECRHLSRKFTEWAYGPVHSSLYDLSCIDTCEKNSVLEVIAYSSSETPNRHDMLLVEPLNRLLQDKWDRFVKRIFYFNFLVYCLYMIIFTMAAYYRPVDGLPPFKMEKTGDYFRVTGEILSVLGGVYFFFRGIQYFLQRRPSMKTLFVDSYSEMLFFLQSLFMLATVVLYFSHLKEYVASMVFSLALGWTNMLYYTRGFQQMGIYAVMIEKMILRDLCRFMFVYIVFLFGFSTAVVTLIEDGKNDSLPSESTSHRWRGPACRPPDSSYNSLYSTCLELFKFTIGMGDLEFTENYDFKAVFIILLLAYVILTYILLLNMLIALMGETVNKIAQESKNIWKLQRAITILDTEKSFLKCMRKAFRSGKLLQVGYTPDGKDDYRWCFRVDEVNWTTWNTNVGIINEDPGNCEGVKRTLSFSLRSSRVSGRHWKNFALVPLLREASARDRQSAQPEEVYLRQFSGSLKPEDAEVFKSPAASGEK
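Fluo-8 calcium influx in TRPV1-expressing cells, kinetic read (ex 480/em 520 nm). Compound added and read 3 min for agonist activity, followed by capsaicin at EC20 final and 2 min further read for enhancement.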
FUS suppressor – rescues growth of FUS-expressing yeast; S. cerevisiae FUS-expressing, growth rescue, OD600, 24 h; 0.24% of 390,000 active; Potency, µM (doses to about 76.6 µM), most hits filed as activators;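 further: potency means the concentration at half of the fitted maximal effect; plate controls were DMSO vehicle for no effect and reference control for full effect; nearly all actives have a fitted effect of over 55% in size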
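FUS-expressing yeast, raffinose-pregrown, induced in 2% galactose minimal medium at OD 0.005; compounds in a dilution series, 24hr at 30C. Growth restoration read as absorbance at 600 nm. CP55940 positive control, DMSO negative.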
TRPV1 PAM – potentiators of human vanilloid receptor 1 (TRPV1); 0.02% of 320,000 active; potentiation, % at 8.33 µM; AID 540277; TRPV1-expressing cells, Fluo-8 calcium influx, capsaicin EC20 potentiation; in the data active means potentiation above about 80%; inconclusive means between about 30% and that limit; further: 0% is about no effect
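TRPV1-expressing cells were cultured overnight at 35.5C and loaded with Fluo-8 calcium dye for 40 to 90 min at room temperature. After a 10 s baseline, compound was added and calcium influx was read kinetically for 3 min (ex 480/em 520 nm).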
Giardia killer – Giardia lamblia killing; 0.15% of 340,000 active; AID 540267; Giardia lamblia trophozoite viability; activity change, % at 7.66 µM, hits read low; in the data active means activity change below about -80%; inconclusive means between about -30% and that limit;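 further: parasites exposed to compound for two days anaerobically before the ATP read; on the % scale 0 is the no-effect control and ±100 the full control effect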
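ATP-content bioluminescence gauges trophozoite survival. Cells (100/well) receive compound and incubate anaerobically for 48 hrs at 37 deg C; detection reagent follows for 15-30 min at room temperature.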
ELG1 repair inh – ELG1-dependent DNA repair inhibition. HEK293T ELG1-luciferase reporter, luminescence, 16 h; DNA damage induced by 5-fluorouridine. Potency, µM (doses to about 46.1 µM), for inactives: top-dose activity change, negative = inhibition, hits mostly inhibitors. 2.3% of 330,000 active; further: potency means the concentration at half of the fitted maximal effect; on the % scale 0 is the no-effect control and ±100 the full control effect; nearly all actives have a fitted effect of over 55% in size
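Quantitative HTS, concentration-response format. 2,000 cells/well co-treated with 5-fluorouridine and compound, 16 hr in 5% CO2 at 37 °C; ONE-Glo luminescence read after 30 min.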
* marks the source's active call; other numbers are inactive results; i = inactive; ? = inconclusive; / = no result given; ! = repeats disagree. Unless noted, the call rests on the fitted dose curve; in most records, active means well fitted curve in the direction sought with a large enough effect; inconclusive means small, poorly fitted or top-dose-only effect, or another doubt; inactive means no such curve, though single readings can be large; an effect the other way counts as inactive or inconclusive.

SMILES	TRPV1 ag	FUS suppressor	TRPV1 PAM	Giardia killer	ELG1 repair inh
CC(=O)Nc1ccc(S(=O)(=O)NC2=C(N3CCN(C)CC3)C(=O)c3ccccc3C2=O)cc1	3	i	15	4	18µM*
CCOc1cccc(C(=O)Nc2nc(-c3ccc(S(=O)(=O)N4CCOCC4)cc3)cs2)c1	0	i	14	-9	?
CC(C)c1cc(C(=O)NCc2ccccc2)no1	/	i	/	/	/
CCN(CC)CCN(Cc1cc2ccc(C)cc2[nH]c1=O)C(=S)Nc1ccccc1C(=O)OC	-8	i	14	16	-1%
CCc1ccc(NC(=O)CSc2nc3cc(C(=O)OC)ccc3c(=O)n2Cc2ccco2)cc1	1	i	-2	-9	?
O=C(N/N=C/C1C(c2ccccc2)C1(Cl)Cl)c1cccc(Cl)c1 (stereo not drawn)	25	5.6µM*	-3	-8	?
CCOC(=O)Cc1ccc(NC(=O)NCc2cccn2Cc2ccccc2)cc1	/	i	/	/	/
CCN(CCCNC(=O)CCc1nc(-c2ccc(OC)cc2)no1)c1cccc(C)c1	14	?	-4	2	18µM*
Cc1ccccc1S(=O)(=O)Cc1ccc(C(=O)N2CCN(c3cccc(C)c3C)CC2)o1	0	?	17	-5	7.3µM*
COc1ccccc1NC(=O)Cn1c(=O)n(-c2ccc(C)cc2)c(=O)c2c1cnn2C	/	i	/	/	/
CCOc1cc(C(=S)N2CCCC2)ccc1OCC(=O)Nc1c(C)cc(C)cc1C	1	i	11	7	21µM*
COc1ccc(-c2csc3ncnc(N4CCN(c5cccc(C)c5C)CC4)c23)cc1	-4	i	-34	-24	?
CC(C)(C)c1nnc(N/N=C/c2ccccc2O)n(N)c1=O	6	i	-5	4	21µM*
CC1CCN(C(=O)CCCOc2ccc(Cl)cc2)CC1	80*	i	-11	13	?
COc1cccc(-c2cnc3c(NC=O)cc(-c4cc(OC)c(OC)c(OC)c4)cn23)c1	/	28µM*	/	/	/
CCC1(c2ccc(Cl)cc2)NC(=O)N(CC(=O)NCc2ccc(F)cc2)C1=O (stereo not drawn)	-4	i	-2	41	-10%
C/C(=N\NC(=O)COc1ccccc1[N+](=O)[O-])c1cccc(NC(=O)c2ccncc2)c1	-1	i	14	-8	9.2µM*
COc1ccc(CNC(=O)c2ccc3c(c2)N(Cc2cc(C)ccc2C)C(=O)CS3)cc1	/	i	/	/	/
O=C(Nc1ccc(NC(=O)c2cccs2)cc1Cl)c1ccco1	2	i	17	6	?
COC(=O)C1=C(C(=O)OC)[C@]2([C@H]3CC=CCN[C@@H](Cc4ccccc4)C(=O)N3Cc3ccccc3)C=C[C@H]1O2	/	22µM*	/	4	/
C(=N\Nc1nc(Nc2ccccc2)nc(Nc2ccccc2)n1)/c1cccnc1	?	i	-7	-11	6.5µM*
O=C1CS(=O)(=O)C2(C(=O)Nc3ccccc32)N1c1cccc(Cl)c1 (stereo not drawn)	/	i	/	/	/
CCc1ccc(S(=O)(=O)Nc2ccc3c(c2)n(C)c(=O)c(=O)n3C)cc1	/	i	/	/	/
COC(=O)c1ccc(NC(=O)CN(Cc2ccccc2)S(=O)(=O)c2ccc(Cl)cc2)cc1	/	i	/	/	/
CCCC(=O)Nc1nnc(SCc2cc(=O)n3cccc(C)c3n2)s1	/	i	/	/	/
SMILES	TRPV1 ag	FUS suppressor	TRPV1 PAM	Giardia killer	ELG1 repair inh
CCSc1nnc(-c2cccc(S(=O)(=O)N(CC)CC)c2)n1Cc1ccccc1	5	?	-19	-8	23µM*
Cc1cc(N2CCC(C)CC2)nc2ccc(NC(=O)CCC(=O)N3CCN(c4ccccc4F)CC3)cc12	/	i	/	/	/
C=CCOc1ccc(CN(C)C(=O)CNC(=O)c2ccc(-c3ccccc3)cc2)cc1	1	i	4	-10	23µM*
COc1ccc(NC(=O)N2CCN(c3nc(-c4cccc(OC)c4)cs3)CC2)cc1	?	?	-9	6	18µM*
Cc1ccc(NC(=O)N(Cc2cc3cc(C)cc(C)c3[nH]c2=O)CC2COCCO2)cc1 (stereo not drawn)	1	i	-19	3	-2%
COc1ccccc1NC(=O)CN1CCCCCC1	5	i	0	9	20%
CCOC(=O)c1c(C)nc2sc(C(=O)Nc3ccc(OC)cc3)c(N)c2c1-c1ccc(OC)cc1	0	i	-24	12	?
